Data: PubChem BioAssay AID652175 (National Center for Advancing Translational Sciences (NCATS), 2013)
Several values for one entry are separate records, joined by “and”; a condition that tells them apart may be missing. Identical values can stand only once. Inconclusive results are not listed. Unmarked numbers belong to inactive results. Activity calls are given as the source filed them. Calls follow the shape of the dose curve; as a rule, active = well fitted inhibition curve with a large enough effect; inconclusive = small, poorly fitted or top-dose-only effect; inactive = no such curve, though single readings can be large or run the other way.

Experiment: qHTS Assay for Lipid Storage Modulators: S3 Assay against Probe and Analogs
Conditions: Drosophila S3 cells, BODIPY lipid droplet fluorescence, 18-24 h, oleic acid added to induce droplets; series mostly up to 46.1 µM; activity, negative = lipid storage inhibition: at the top concentration
From the text: Storing lipids as a reservoir for energy or the anabolism of elementary metabolites is a common feature of probably all cells and is conserved from bacteria to humans. The universal cellular lipid storage organelle is the so-called lipid storage droplet (LD). Although ubiquitous, LDs share a simple structure composed of a hydrophobic core that harbors the storage lipids, which is shielded by a droplet-specific phospholipid monolayer to which proteins are attached. The current model of LD biogenesis involves an incorporation of the lipid core into the membrane leaflets of the endoplasmic reticulum (ER) followed by a subsequent budding-like maturation of a LD, which ultimately pinches off. Once released, LD volume can increase by localized lipogenesis or fusion of existing droplets. Storage lipids are re-mobilized enzymatically by lipase activity. Lipase regulation in the adipocyte is heavily studied and involves multiple components including catecholamine signaling, the LD-associated proteins Perilipin and comparative gene identification-58 (CGI-58) and at least two lipases named hormone sensitive lipase (HSL) and adipocyte triglyceride lipase (ATGL). LD regulation outside of the adipocyte is poorly understood and only few components are known. However, there is an urgent need to learn more about ectopic fat depots as mislocalized storage of lipids, for example in the liver or muscle, is an eminent health problem associated with insulin resistance or the metabolic syndrome. We developed a laser-scanning cytometer assay to enable 1,536-well screening and combined the results of the small molecules screen with an RNAi database based on lipid storage. In this assay we tested analogs of the probe against the original qHTS assay, which involved drosophila melanogaster cells (S3), to see if these small molecules could disrupt lipid storage. NIH Molecular Libraries Probe Production Centers Network [MLPCN] NIH Chemical Genomics Center [NCGC] MLPCN Grant: MH085686 Assay Submitter (PI): Mathias Beller, Max-Planck-Institut fur Biophysikalische Chemie
qHTS was performed with embryonic Drosophila S3 cells (Bloomington Drosophila Genomics Resource Center [DGRC]). We dispensed 4 uL of cells at 1.25 x 10^6 cells/mL into LoBase Aurora COC 1,536-well plates (black walled, clear bottom) with a bottle-valve solenoid-based dispenser (Aurora) to obtain 5,000 cells/well. Triacsin C (Sigma-Aldrich T-4540), an inhibitor of long-chain fatty acyl CoA synthetase that blocks synthesis of triglycerides, was used as a positive control for lipid under-storage. A total of 23 nL of compounds dissolved in DMSO at different concentrations were transferred to the assay plates using a Kalypsys pin tool equipped with a 1,536-pin array containing 10-nL slotted pins (FP1S10, 0.457-mm diameter, 50.8 mm long; V&P Scientific). The final DMSO concentration was 0.46%. One microliter of oleic acid at 400 uM (Calbiochem, #4954) was added to induce lipid droplet formation in the cells, and the plates were lidded with stainless steel rubber gasket lined lids containing pinholes. After 18-24 h incubation at 25 0C and 95% humidity, 4 uL of the BODIPY lipid dye 493/503 (1:2000, Molecular Probes) and the Cell Tracker Red CMTPX dye (Life Technologies, # 34552) were added to the wells to stain lipid droplets and enumerate cell number, respectively. Fluorescence was detected by excitation of the fluorophores with a 488-nm laser on an Acumen Explorer (TTP Lab Tech). The total intensity in channel 1 (500-530 nm) reflected lipid droplet accumulation. Cells were detected using channel 3 (575-640 nm) with 5-um width and 100-um depth filters. The ratio of the total intensity in PMT channel 1 over total intensity of channel 3 was also calculated. Percent activity was computed relative to an internal control (100% inhibited lipid droplet deposition due to the presence of 20 uM Triacsin C), which was added to 32 wells/plate.

SMILES	activity, negative = lipid storage inhibition [%]	Potency
CCOc1ccc(CCNC(C)=O)cc1OCC	-23.3	–
O=C(O)c1cccc(-c2noc(-c3ccccc3F)n2)c1	33.3	–
Cc1cc(SCc2sc(-c3ccc(C(F)(F)F)cc3)nc2C)ccc1OCC(=O)O	73.3	–
CC1=C(C(=O)NC2CCCc3c2cnn3-c2ccc(F)cc2F)OCCO1 (stereo not given)	–	59 nM (active)
CCOc1ccc(CCNC(=O)c2cc3sccc3n2Cc2ccccc2)cc1OCC	–	4.2 nM (active)
O=C(c1cc2sccc2n1Cc1ccccc1)N(CCc1ccc(O)c(O)c1)Cc1ccccc1	167	–
CCOc1ccc(CCNC(=O)c2cc3sccc3n2C(C)C)cc1OCC	–	187 nM (active)
CCOc1cc(CCNC(=O)c2cc3sccc3n2Cc2ccccc2)cc(F)c1OCC	–	33.2 nM (active)
CCn1c(C(=O)NCCc2ccc(OC)c(OC)c2)cc2sccc21	-46.7	–
CCOC(=O)C1CCN(C(=O)C(C)(C)NC(=O)Nc2ccc([N+](=O)[O-])cc2)CC1	-60	–
COc1cc(C)c(Sc2cnc(NC(=O)c3ccc(CNC(C)C(C)(C)C)cc3)s2)cc1C(=O)N1CCN(C(C)=O)CC1 (stereo not given)	120	–
CCn1c(C(=O)NCCc2ccc(OC)cc2)cc2sccc21	177	–
CC(C)(C)OC(=O)NCCOCCOCCOc1cccc(-n2ncc3c2CCCC3NC(=O)c2ccccn2)c1 (stereo not given)	–	18.7 nM (active)
CCOC(=O)C1CCN(C(=O)CNC(=O)Nc2ccccc2Cl)CC1	-20	–
Cc1cn(-c2cc(NC(=O)c3ccc(C)c(Nc4nccc(-c5cccnc5)n4)c3)cc(C(F)(F)F)c2)cn1	110	–
CCOC(=O)C1CCN(C(=O)C(C)(C)NC(=O)Nc2cccc(C(=O)OC)c2)CC1	-6.67	–
CCOc1ccc(CCNC(=O)c2ccc(C3(C(F)(F)F)N=N3)cc2)cc1OCC	-76.7	–
CCOC(=O)C1CCN(C(=O)C(C)(C)NC(=O)Nc2ccc(Cl)cc2Cl)CC1	–	1480 nM (active)
O=C(N[C@H]1CCCc2c1cnn2-c1ccc(F)cc1F)c1ccccn1	13.3	–
CCOc1ccc(CCN(C)C(=O)c2cc3sccc3n2Cc2ccccc2)cc1OCC	–	469 nM (active)

SMILES	activity, negative = lipid storage inhibition [%]	Potency
CCOC(=O)C1CCN(C(=O)C(C)(C)NC(=O)Nc2cccc(-c3csc(C)n3)c2)CC1	6.67	–
O=C(Nc1ccccc1-c1cn2c(CN3CCNCC3)csc2n1)c1cnc2ccccc2n1	-100	–
CCOc1ccc(CCNC(=O)c2cnon2)cc1OCC	-10	–
CCOc1ccc(CCNC(=O)C2CCCCC2)cc1OCC	66.7	–
O=C(NCCc1ccc(OCC(F)(F)F)c(OCC(F)(F)F)c1)c1cc2sccc2n1Cc1ccccc1	–	1320 nM (active)
CCOC(=O)C1CCN(C(=O)C(C)(C)NC(=O)Nc2ccc3sccc3c2)CC1	-63.3	–
CCOC(=O)C1CCN(C(=O)C2(NC(=O)Nc3ccccc3Cl)CC2)CC1	-60	–
O=C(NC1CCCc2c1cnn2-c1ccc(F)cc1F)c1ccccc1 (stereo not given)	–	20.9 nM (active) and 26.4 nM (active)
O=C(NC1CCCc2c1cnn2-c1ccc(F)cc1F)c1ccc(C2(C(F)(F)F)N=N2)cc1 (stereo not given)	–	7430 nM (active)
O=C(NCCc1ccc(O)c(O)c1)c1cc2sccc2n1Cc1ccccc1	26.7	–
CCOC(=O)C1CCN(C(=O)C2(NC(=O)Nc3ccc(F)cc3F)CCCCC2)CC1	-100	–
O=C(NC1CCCc2c1cnn2-c1ccc(F)cc1F)c1ccncc1 (stereo not given)	-80	–
O=C(NCCc1ccc2c(c1)OCO2)c1cc2sccc2n1Cc1ccccc1	3.33	–
CCOC(=O)C1CCN(C(=O)C2(NC(=O)Nc3ccccc3Cl)CCCCC2)CC1	–	166 nM (active)
CCOc1ccc(CCNC(=O)c2cc3sccc3[nH]2)cc1OCC	83.3	–
CN(C)CC(=O)NC1CCCc2c1cnn2-c1ccc(F)cc1F (stereo not given)	73.3	–
CCOc1ccc(CCNC(=O)C2(c3ccccc3)CC2)cc1OCC	177	–
CCOc1ccc(CCNC(=O)c2ccccn2)cc1OCC	180	–
O=C(NC1CCCc2c1cnn2-c1ccc(F)cc1F)c1ccccn1 (stereo not given)	–	23.5 nM (active) and 4.7 nM (active)
C[C@@H](NCCCc1cccc(C(F)(F)F)c1)c1cccc2ccccc12	-103	–
